Hits are enriched below; roughly 4.6% of the tested compounds scored in any of these assays.
tim10-1 inh: growth inhibitors of tim10-1 mutant yeast; S. cerevisiae tim10-1 ts strain growth, BacTiter-Glo, 24 h; 330,000 compounds, 2.2% hits; inhibition, % at 20 µM;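 active = inhibition of at least 40%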;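 also: mutant grown at 25 °C; 0% = DMSO wells with yeast and 100% = wells holding no yeast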
tim23-1 inh: tim23-1 yeast growth inhibition | S. cerevisiae tim23-1 growth, BacTiter-Glo luminescence, 24 h | inhibition, % at 20 µM | 330,000 compounds, 1.3% hits | AID 463212;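 active = growth inhibition of the mutant yeast at or above 50%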;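 also: temperature-sensitive mutant grown at 25 °C; plate controls were DMSO-treated mutant yeast for no effect and medium wells lacking yeast for full effect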
NLRP3 yeast inh: blocks the NALP3 inflammasome reconstituted in yeast; Yeast reconstituted NLRP3/ASC/caspase-1, beta-gal luminescence, 24 h; inhibition, % at 10 µM; 330,000 compounds, 0.39% hits; AID 2825;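 active = inhibition of 50% or more; inactive = inhibition below 50%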;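 also: plate controls were induced DMSO wells for no effect and uninduced yeast grown without galactose for full effect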
SKKanGAS inh: inhibitors of SKKanGAS S. pyogenes growth in kanamycin (SK-promoter or general growth effect); BacTiter-Glo, 6 h; inhibition, % at 7.5 µM; 300,000 compounds, 1.3% hits; AID 1662;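 active = mean replicate score, as percent of positive control median, at least 50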;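 also: strain carries kanamycin resistance gene driven by streptokinase promoter and grows in 40 µg/ml kanamycin; loss of luminescence reflects streptokinase promoter inhibition or plain growth inhibition; 0% = median of DMSO wells and 100% = positive control at its reference dose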
TIM10 inh: inhibits growth of TIM10 yeast strain. S. cerevisiae TIM10 strain growth, BacTiter-Glo luminescence, 24 h. inhibition, % at 10 µM. 330,000 compounds, 1.4% hits. AID 463195;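 active = inhibition of 40% or more at the single tested concentration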;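 also: wild-type TIM10 isogenic control strain grown at permissive 25 °C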
tim23-1 confirm: tim23-1 yeast growth inhibition, confirmed | S. cerevisiae tim23-1 growth, BacTiter-Glo luminescence, 24 h | shares compounds with tim23-1 inh | inhibition, % at 20 µM | 4,400 compounds, 83% hits | AID 463218;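 active = inhibition above about 39% in either of two replicate wells at 20 µM, limit read from the data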;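 also: temperature-sensitive tim23-1 mutant grown at 25 °C; 0% = DMSO wells with yeast and 100% = medium wells without yeast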
* marks the source's active call; other numbers are inactive results.

Screening C=CCN(C(=O)CC(NC(C)=O)c1ccccc1)c1nc(-c2ccc(S(C)(=O)=O)cc2)cs1 (centres undefined) returned tim10-1 inh -15, tim23-1 inh 5, NLRP3 yeast inh 5, SKKanGAS inh 17 and TIM10 inh 14.
For CSCC[C@H](NC(=O)C1CCN(S(=O)(=O)c2ccc(C)cc2C)CC1)c1nc2ccccc2[nH]1 the results were tim10-1 inh -12, tim23-1 inh -3, NLRP3 yeast inh 9 and TIM10 inh -14.
For O=[N+]([O-])c1ccc2nc(Cl)nc(-c3ccccc3)c2c1 the results were tim10-1 inh 31, tim23-1 inh 54*, NLRP3 yeast inh 9, SKKanGAS inh 2, TIM10 inh 40 and tim23-1 confirm 48*.
Screening O=C(NCc1cccnc1)Nc1cccc(Cl)c1 returned tim10-1 inh -19, tim23-1 inh -8, NLRP3 yeast inh 17, SKKanGAS inh 8 and TIM10 inh -4.
`Cc1ccc(C)c(NC(=O)CN(C)C(=O)c2ccc(-c3cccc(C(F)(F)F)c3)o2)c1` gave tim10-1 inh 21, tim23-1 inh 27, NLRP3 yeast inh 16, SKKanGAS inh 5 and TIM10 inh 7.
Screening O=C(O)CCN1C(=O)S/C(=C\c2cccnc2)C1=O returned tim10-1 inh -1, tim23-1 inh 11, NLRP3 yeast inh 2, SKKanGAS inh -11 and TIM10 inh -5.
For COc1ccc(C)cc1S(=O)(=O)N(C)CC(=O)NCc1ccccn1 the results were tim10-1 inh -10, tim23-1 inh 3, NLRP3 yeast inh 15, SKKanGAS inh -3 and TIM10 inh 13.
`CCCCC(CC)C(=O)Nc1cc(C(=O)NCCC)ccc1N1CCC2(CC1)CC(c1cccc(Br)c1)=NO2` (centres undefined) gave tim10-1 inh 6, tim23-1 inh 1, NLRP3 yeast inh 6, SKKanGAS inh 22 and TIM10 inh 3.
For O=S(=O)(CCN1CCN(c2ccccc2O)CC1)c1cc(Cl)ccc1Cl the results were tim10-1 inh 39, tim23-1 inh 50*, NLRP3 yeast inh 2, TIM10 inh 26 and tim23-1 confirm 23.
Screening COc1cccc(-n2nnnc2SCC(=O)N2CCCc3ccccc32)c1 returned tim10-1 inh 35, tim23-1 inh 58*, NLRP3 yeast inh 18, SKKanGAS inh -19, TIM10 inh 37 and tim23-1 confirm 54*.
For CSC1=N/C(=C\c2ccccc2F)C(=O)S1 the results were tim10-1 inh 21, tim23-1 inh 52*, NLRP3 yeast inh 7, SKKanGAS inh -1, TIM10 inh 12 and tim23-1 confirm 51*.
`C#CCOCCOCCOCCNc1nc(N2CCN(C(=O)CCCCCCCCCCNC(=O)[C@H]([C@@H](C)CC)n3cc(CCCCCN)nn3)CC2)nc(N2CCN(C(=O)CCCCCCCCCCNC(=O)[C@H]([C@@H](C)CC)n3cc(CCCCN=C(N)N)nn3)CC2)n1` gave tim10-1 inh 14, tim23-1 inh 40, NLRP3 yeast inh 26 and TIM10 inh -9.
Screening COc1ccc(COc2ncnc3ccc(Br)cc23)cc1F returned tim10-1 inh -30, tim23-1 inh 26, NLRP3 yeast inh 18, SKKanGAS inh -4 and TIM10 inh 3.
`COCCNC(=O)CN1C(=O)NC2(CCCc3ccccc32)C1=O` (centres undefined) gave tim10-1 inh -12, tim23-1 inh -3, NLRP3 yeast inh 2, SKKanGAS inh -2 and TIM10 inh 11.
CCOc1ccc(CCNC(=O)COC(=O)CSc2ccc(C)cc2)cc1OCC was read as tim10-1 inh 16, tim23-1 inh 25, NLRP3 yeast inh 17 and TIM10 inh 9.
Screening COC(=O)[C@]1(C)CCC[C@@]2(C)C3CC[C@@]4(C)C[C@]3(CCC21)CC4=NO (some centres undefined) returned tim10-1 inh 18, tim23-1 inh 52*, NLRP3 yeast inh 26, TIM10 inh 24 and tim23-1 confirm 46*.
Screening CCOc1ccccc1NC(=O)NNS(=O)(=O)c1cc(C)ccc1C returned tim10-1 inh 11, tim23-1 inh 16, NLRP3 yeast inh 18, SKKanGAS inh -5 and TIM10 inh 10.
For COc1cc(/C=C2\OC(=O)c3c(OC)cccc32)ccc1O the results were tim10-1 inh 35, tim23-1 inh 53*, NLRP3 yeast inh 31, SKKanGAS inh 14, TIM10 inh 28 and tim23-1 confirm 48*.
For Cn1c(=NC(=O)c2ccccc2[N+](=O)[O-])sc2cccc(F)c21 the results were tim10-1 inh 2, tim23-1 inh 97*, NLRP3 yeast inh 14, SKKanGAS inh -5, TIM10 inh -9 and tim23-1 confirm -15.
`CCOC(=O)c1[nH]c2ccc(OC)cc2c1NC(=O)c1ccccc1C(=O)O` gave tim10-1 inh 4, tim23-1 inh -3, NLRP3 yeast inh 14, SKKanGAS inh 12 and TIM10 inh 14.
c1ccc(CNc2nc(-c3ccccc3)nc3ccccc23)cc1 was read as tim10-1 inh 33, tim23-1 inh 56*, NLRP3 yeast inh 28, SKKanGAS inh -1, TIM10 inh 21 and tim23-1 confirm 24.
Screening O=C(COC(=O)c1cc([N+](=O)[O-])ccc1N1CCOCC1)NCc1ccc(Cl)cc1Cl returned tim10-1 inh 24, tim23-1 inh 51*, NLRP3 yeast inh 6, SKKanGAS inh 3, TIM10 inh 12 and tim23-1 confirm 48*.
Screening CCc1c(C)sc2nc(C(C)C)nc(SCC(=O)N3CCc4ccccc4C3)c12 returned tim10-1 inh 19, tim23-1 inh 51*, NLRP3 yeast inh 9, SKKanGAS inh 62*, TIM10 inh 24 and tim23-1 confirm 41*.
For COc1cccc(NC(=O)CN(C)C(=O)COc2ccccc2Cc2ccccc2)c1 the results were tim10-1 inh -1, tim23-1 inh 21, NLRP3 yeast inh 16 and TIM10 inh -3.
For COc1ccc(C)cc1NC(=O)c1nn(-c2ccccc2)cc1OC the results were tim10-1 inh 0, tim23-1 inh 55*, NLRP3 yeast inh 33, SKKanGAS inh 8, TIM10 inh -6 and tim23-1 confirm 68*.
Screening COc1ccc(-c2onc(C)c2-c2cnn(-c3ccccc3)c2)c(O)c1C returned tim10-1 inh 19, tim23-1 inh 38, NLRP3 yeast inh 8, SKKanGAS inh -5 and TIM10 inh 24.
`COc1cc(NC(=S)NC(=O)CCc2ccccc2)cc(OC)c1` gave tim10-1 inh 25, tim23-1 inh 51*, NLRP3 yeast inh 20, SKKanGAS inh 41, TIM10 inh 39 and tim23-1 confirm 41*.
`Cc1cc(C(=O)CS(=O)(=O)c2ccc(F)cc2)cc(C)c1O` gave tim10-1 inh -14, tim23-1 inh -9, NLRP3 yeast inh 9, SKKanGAS inh 6 and TIM10 inh -10.
`COC(=O)C1=C(C)N(C)C(=O)NC1c1cccc2ccccc12` (centres undefined) gave tim10-1 inh 4, tim23-1 inh 23, NLRP3 yeast inh 27, SKKanGAS inh -3 and TIM10 inh 5.
Screening Cc1cc2[nH]c(=O)c(=O)[nH]c2cc1S(=O)(=O)NCc1ccc(Cl)cc1 returned tim10-1 inh 11, tim23-1 inh 20, NLRP3 yeast inh 3, SKKanGAS inh -3 and TIM10 inh -3.

Screens from PubChem BioAssay.
